# Screens: PubChem BioAssay, Sanford-Burnham Center for Chemical Genomics
# This is a sample that favours compounds with a hit; in the whole collection about 2.6% have one here.
# PABP FP inh = PABP poly(A) RNA binding inhibitors, primary screen, biochemical, fluorescence polarization, uHTS | Polyadenylate-binding protein 1 (Homo sapiens), P11940 | calls only at 35 µM | 290,000 compounds, 1% hits | AID 2014, 2009;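 further: calls also rest on retests at 20 µM and on dose response follow-up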
# eIF4H inh = human eIF4H binding inhibitors, primary screen, translation initiation inhibitor project, biochemical, uHTS, fluorescence polarization; Eukaryotic translation initiation factor 4H (Homo sapiens), Q15056; 290,000 compounds, 0.94% hits; inhibition, % at 35 µM; eIF4H fluorescence polarization binding assay;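 further: calls also rest on retests at 20 µM and on dose response follow-up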
# APOBEC3G inh = APOBEC3G DNA deaminase inhibitors, primary screen, biochemical, fluorescence, single-stranded DNA substrate, uHTS | DNA dC->dU-editing enzyme APOBEC-3G (Homo sapiens), Q9HC16 | recombinant A3G, ssDNA deamination FAM/TAMRA fluorescence | inhibition, % at 20 µM | 330,000 compounds, 0.28% hits | AID 493012, 2011;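 active means inhibition of at least 40% at 20 µM, with no more than 30% in the related APOBEC3A deaminase screen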;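 further: plate controls were DMSO wells with A3G for no effect and wells lacking A3G enzyme for full effect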
# A3A deaminase = APOBEC3A ssDNA deaminase inhibitors, primary screen, selectivity assay for APOBEC3G inhibitor project, biochemical, FAM/TAMRA oligo cleavage fluorescence; DNA dC->dU-editing enzyme APOBEC-3A (Homo sapiens), P31941; recombinant A3A, FAM/TAMRA ssDNA deamination fluorescence; inhibition, % at 20 µM; 330,000 compounds, 0.41% hits; AID 493011, 2011;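 active means at least 40% inhibition at 20 µM here, with at most 30% in a related deaminase screen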;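 further: plate controls were A3A with DMSO for no effect and wells lacking A3A enzyme for full effect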
# PHOSPHO1 inh = PubChem AID 1565. Phosphoethanolamine/phosphocholine phosphatase (Homo sapiens), Q8TCT1. recombinant PHOSPHO1, absorbance phosphatase assay. inhibition, % at 13.3 µM. 290,000 compounds, 1.1% hits; in the data active means inhibition above about 60%
# Target sequence (Q8TCT1 whole entry, looked up): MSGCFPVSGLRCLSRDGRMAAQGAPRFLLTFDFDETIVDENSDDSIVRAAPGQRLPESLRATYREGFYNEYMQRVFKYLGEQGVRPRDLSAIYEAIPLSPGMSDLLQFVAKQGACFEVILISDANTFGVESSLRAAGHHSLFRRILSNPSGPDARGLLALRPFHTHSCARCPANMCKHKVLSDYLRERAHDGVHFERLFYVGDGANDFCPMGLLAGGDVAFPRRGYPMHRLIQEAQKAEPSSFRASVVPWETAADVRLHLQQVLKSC
# MLLE-PAM2 inh = inhibitors of PABP1 MLLE–PAM2 peptide binding, primary screen, biochemical, fluorescence polarization, FITC-PAM2, GST-MLLE; 360,000 compounds, 0.36% hits; AID 588489, 2011; inhibition, % at 20 µM; Polyadenylate-binding protein 1 (Homo sapiens), P11940; in the data active means inhibition above about 35%, passing the limit was not always enough;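 further: plate controls were DMSO wells with GST-MLLE for no effect and wells lacking GST-MLLE protein for full effect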
# * = called active by the depositor; i = inactive; ? = inconclusive; · = not tested or not shown; + = active, no number. Unless noted, how the calls were made is not given here.
SMILES,PABP FP inh,eIF4H inh,APOBEC3G inh,A3A deaminase,PHOSPHO1 inh,MLLE-PAM2 inh
CCCc1nc2c(=O)n(C)c(=O)[nH]c2n1C,+,53*,-6,-5,19,4
CCCn1c(SCc2cc(=O)oc3ccc4ccccc4c23)n[nH]c1=O,i,29,-2,2,92*,-59
CCC(C)NC(=O)c1cc2c(=O)n3ccccc3nc2s1 (stereo unspecified),i,-2,2,4,61*,1
Cc1ccc2c(c1)c1ccc3c(c1n2C)C(=O)C=CC3=O,i,24,2,-4,37,42*
CCCNC(=O)c1cc(C2CCCCN2S(=O)(=O)c2ccccc2)on1 (stereo unspecified),·,·,·,·,·,11
CSC1=N/C(=C\c2ccc(C)cc2)C(=O)S1,i,5,-5,-1,19,-27
COc1cccc(NC(=O)c2ccc(-c3ccc([N+](=O)[O-])cc3)o2)c1,+,55,-8,-1,12,17
COc1cc(OC)cc(-c2nnc(NC(=O)c3ccc4c(c3)OCCO4)o2)c1,i,11,-6,-4,63*,0
Cc1nc(NC(=O)CSc2nnc(Cn3nnc4ccccc43)n2C)sc1C,i,-1,-10,-2,-12,1
Cc1cccnc1C(NC(=O)C1CCN(CCCc2ccccc2)CC1)c1ccc(F)cc1 (stereo unspecified),·,·,·,·,·,-9
Cc1cc(S(=O)(=O)N2CCCC(N(C)CCc3ccccn3)C2)c(C)s1 (stereo unspecified),i,-2,-9,-3,75*,16
O=C(Cn1nnc(-c2cccs2)n1)NCc1ccccc1,i,-3,-4,-2,23,17
Cc1ccc(C2NC(=O)c3c(sc(C)c3C)N2)c(O)c1 (stereo unspecified),i,21,-4,-4,104*,0
CC1=C(C(=O)N(C)C)CC(CC(=O)NC2CC2)C(=O)N1Cc1ccccc1 (stereo unspecified),·,·,·,·,·,-17
CCCCC1=CC2=CC(=O)C(C)(OC(=O)CC)C(=O)C2=CN1Cc1ccccc1 (stereo unspecified),i,36,-7,-4,26,-20
CCCN1CCN(S(=O)(=O)c2cn(C)nc2C)CC1,+,69,-2,5,·,36
CC1(C)S/C(=N/N=C/c2ccco2)NC1=O,+,?,-9,-8,1,-21
C=CCSc1nc2c(c(=O)[nH]c(=O)n2C)n1C(C)C,i,2,21,0,31,41*
Nc1nc2ncc(C(=O)c3cc(F)ccc3O)cc2s1,i,-10,-7,-1,-33,-15
O=C1CC(c2ccco2)CC(O)=C1C=NCC1CCNCC1 (stereo unspecified),+,94*,3,5,9,24
CCN(C(=O)CSc1nnc(SC(C)C)s1)C1CCS(=O)(=O)C1 (stereo unspecified),·,·,-8,-5,·,9
Cc1cccn2c(=O)c(C=O)c(N3CCCCC3)nc12,i,5,-4,-3,-6,12
CC(Oc1ccccc1)C(=O)Nc1cccc([N+](=O)[O-])c1 (stereo unspecified),i,1,-6,0,60*,6
COC(=O)CCCC1=CC2=CC(=O)C(C)(OC(=O)c3cccs3)C(=O)C2=CN1CCCOC(C)C (stereo unspecified),+,61,-6,-2,0,13
Cc1cccc(N2CCN(C(=O)C3CCN(c4ncnc5c4nc4n5CCCCC4)CC3)CC2)c1C,i,1,-3,-2,32,-6
COc1ccc(NC(=O)Nc2cccc(Cl)c2Cl)c(OC)n1,i,0,-6,-2,39,8
O=C(O)CC(NC(=O)C1c2ccccc2Oc2ccccc21)c1ccc(OC2CCCC2)cc1 (stereo unspecified),i,6,-3,-1,-4,-2
COCCn1c(SCC(=O)NCC2CCCO2)nc2c(c1=O)SCC2 (stereo unspecified),i,12,10,6,43,126*
